This is a sample that favours compounds with a hit; in the whole collection about 7.3% have one here.
AmpC detergent: inhibitors of E. coli AmpC beta-lactamase with detergent | AmpC hydrolysis of nitrocefin, absorbance 480 nm, 0.01% Triton | Potency, µM (series often up to 114 µM), most hits filed as inhibitors | 370,000 tested, 0.041% active; further: nearly all actives have a fitted effect of over 25% in size
Target sequence (P00811 whole entry, looked up): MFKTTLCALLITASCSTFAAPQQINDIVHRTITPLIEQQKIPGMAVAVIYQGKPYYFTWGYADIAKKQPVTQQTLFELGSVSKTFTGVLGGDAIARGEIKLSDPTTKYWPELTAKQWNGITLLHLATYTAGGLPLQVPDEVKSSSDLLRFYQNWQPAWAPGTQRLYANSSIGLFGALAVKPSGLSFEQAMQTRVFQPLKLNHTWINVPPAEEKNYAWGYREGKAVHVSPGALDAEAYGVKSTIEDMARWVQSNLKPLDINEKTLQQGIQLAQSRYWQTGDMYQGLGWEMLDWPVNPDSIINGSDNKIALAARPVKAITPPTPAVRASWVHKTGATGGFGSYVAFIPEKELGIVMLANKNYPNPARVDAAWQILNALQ
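20 mM phosphate pH 7.0 + 0.01% (detergent screen) or 0.0001% Triton X-100; 5.3 nM AmpC reagent; cpd preinc 15 min RT; nitrocefin (800 uM stock) to start; A480 q20 s × 4 min; Activity was normalised to no-enzyme and no-compound control wells.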
HCV inh: blocks hepatitis C virus. Huh7.5.1 HCVcc-Cre infection, luciferase reporter, 44 h. Potency, µM (highest dose often 41.8 µM), actives largely listed as inhibitors. 340,000 tested, 3.4% active. AID 651820
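After 44 h co-culture of compound, cells and HCVcc-Cre (~0.5 moi), substrate is added for 15 min at room temperature and luciferase measured over 15 sec. Cells were seeded at 1,000/well and pre-cultured 4 h.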
AmpC no deterg: inhibitors of E. coli AmpC beta-lactamase without detergent. AmpC nitrocefin hydrolysis, absorbance 480 nm, 0.0001% Triton. 330,000 tested, 0.52% active. Potency, µM (top dose mostly 57.1 µM), most hits filed as inhibitors; further: nearly all actives have a fitted effect of over 20% in size
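AmpC (5.3 nM in the dispensed reagent) in 20 mM phosphate pH 7.0 with 0.01% (detergent screen) or 0.0001% Triton X-100 was preincubated with compounds for 15 min at room temperature. Nitrocefin was then added from an 800 uM solution, and hydrolysis was followed at 480 nm.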
FMDV antiviral: foot and mouth disease virus antiviral activity; 410,000 tested, 1.2% active; Potency, µM (top dose mostly 57.9 µM), hits mostly inhibitors; FMDV antiviral cell-based qHTS; calls by dose curve; tested in HEK293T cells; further: read-out not given here; nearly all actives have a fitted effect of over 45% in size
HCMV inh: inhibitors of human cytomegalovirus; HFF cells, HCMV-luciferase reporter, 72 h; stronger effect = lower value; 410,000 tested, 4.5% active; activity change, negative = inhibition, % at 57.5 µM; in the data active means activity change below about -60%; inconclusive means no clear call, values can overlap the other calls; inactive means above about -39%
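Luciferase read-out from HCMV-luciferase-infected HFFs (MOI 1 PFU/cell) 72 h post infection at 37C; compounds added after 16 h cell attachment; activity normalized between buffer-only basal and Salinomycin (10uM) inhibitor controls.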
A number is an active result; – = inactive; ? = inconclusive; · = no result shown; + = active, no number. Unless noted, the call rests on the fitted dose curve; in most records, active means well fitted curve in the direction sought with a large enough effect; inconclusive means small, poorly fitted or top-dose-only effect, or another doubt; inactive means no such curve, though single readings can be large; an effect the other way counts as inactive or inconclusive.

SMILES | AmpC detergent | HCV inh | AmpC no deterg | FMDV antiviral | HCMV inh
COc1ccc(C)cc1NC(=S)NC(C)c1ccc(OC)c(OC)c1 (stereo not drawn) | – | 11µM | – | – | ?
CC(c1nc2ccccc2n1Cc1ccccc1)n1c(-c2cnccn2)nc2ccccc21 (stereo not drawn) | · | · | · | – | –
Cc1ccc(N2C(=O)C3CCC(C)(C2=O)C3(C)C)cc1 (stereo not drawn) | – | – | – | – | –
COc1ccc(CCN(Cc2cccs2)S(=O)(=O)c2ccc(S(=O)(=O)N3CCCCCC3)cc2)cc1OC | ? | ? | – | – | –
O=C(NCCO)C(=O)Nc1cc2c3c(c1)CC(=O)N3CCC2 | – | – | – | – | +
O=S(=O)(Nc1ccc(Cl)cc1NS(=O)(=O)c1ccccc1)c1ccccc1 | · | 0.501µM | · | – | –
O=C(/C(=C/O)N=Nc1ccccc1)c1ccc(Cl)cc1 | – | ? | – | ? | –
Cn1c2ccccc2c2cc(/C=N/NC(=O)c3ccc(N)cc3)ccc21 | – | 11.2µM | – | – | –
Cc1cc(C)n2c(Nc3c(C)cccc3C)c(-c3ccccn3)nc2n1 | · | · | · | ? | -69.2
O=C(C[C@@H]1C/C=C\C[C@H](Cc2ccc(F)cc2)C(=O)OCCNC1=O)N[C@H](CO)Cc1ccccc1 | · | – | – | – | –
Cc1ccc(C(=O)Nc2ccc(CC(=O)O)cc2)o1 | – | – | – | – | –
CCCC(=O)NC(=S)Nc1ccc(Cl)cn1 | – | – | – | – | -69
CC(Oc1ccc(Cl)cc1Cl)C(=O)NNC(=O)c1cccnc1 (stereo not drawn) | – | – | – | – | –
CC(NC(=O)c1ccco1)C(c1cccs1)N1CCN(c2ccc(F)cc2)CC1 (stereo not drawn) | – | 10µM | – | · | ?
COc1cccc(F)c1C(C[N+](=O)[O-])c1c(N)n(C)c(=O)n(C)c1=O (stereo not drawn) | – | 7.9µM | – | 32µM | -100
COc1ccccc1CNc1nc(NCc2ccccc2SC)c2sccc2n1 | · | · | · | ? | -77
COCCCNC(=O)c1sc2nc(C)c(C(=O)Nc3ccc(Cl)cc3)c(-c3ccc(Br)cc3)c2c1N | – | · | · | – | -76
CCOc1ccc(C(C)=O)cc1COC(=O)c1cc([N+](=O)[O-])ccc1N1CCOCC1 | – | ? | – | – | –
COc1ccc(NC(=O)C(C)N2c3cccc4cccc(c34)S2(=O)=O)cc1OC (stereo not drawn) | – | 6.31µM | – | · | -79.9
O=C(Nc1ccccc1)c1nc[nH]c1C(=O)N1CCN(c2ccccc2)CC1 | – | – | – | – | ?
COc1ccc(Nc2cc(C)nc(-n3nc(C)cc3C)n2)cc1Cl | – | · | · | – | -98
CC(C)Sc1cc(N2CCOCC2)nc(-c2ccccc2)n1 | – | 13µM | – | ? | ?
CC(=O)Oc1ccc(/C=C(\NC(=O)c2cccc(Br)c2)C(=O)Nc2ccc(C(=O)O)cc2)cc1 | · | – | · | – | –
CCOC(=O)c1sc2nc(C)nc(NCc3cccnc3)c2c1C | – | – | – | – | ?
Cc1csc(NC(=O)CSc2nc3nc(C)cc(C)n3n2)n1 | – | – | – | – | –
SMILES | AmpC detergent | HCV inh | AmpC no deterg | FMDV antiviral | HCMV inh
CCOC(=O)C(=Cc1ccc(F)cc1)C(=O)OCC | – | · | – | · | ·
CCOc1ccc(-n2cc(-c3ccccc3)c3c(N4CCC(C)CC4)ncnc32)cc1 | – | · | · | – | -62.6
O=C(NCCc1c[nH]c2ccccc12)C(=O)NCC(c1cccnc1)N1CCN(c2ccccc2)CC1 (stereo not drawn) | ? | 10µM | – | ? | ?
Cc1cccc(NC(=O)Nc2ccccc2)n1 | – | – | – | – | -65.3
CCCN1CCN(c2ncnc3sc(C(=O)Nc4c(C)cc(C)cc4C)c(C)c23)CC1 | – | · | · | ? | ?
CNC(=O)c1ccc(-c2sc3nc(N4CCOCC4)c4c(c3c2N)CCCC4)o1 | ? | 11.2µM | – | ? | –
COc1ccc(CN2CCN(Cc3nc4ccccc4s3)CC2CCO)c(C)c1C (stereo not drawn) | – | 6.31µM | – | ? | –
CCN1CCN(c2ccc(S(=O)(=O)N3CCCCC3)cc2NC(=O)c2ccccc2)CC1 | – | – | – | – | –
CCOc1ccccc1-n1nnc(-c2nsc(NC(=O)c3ccc(C)cc3)n2)c1C | – | · | · | ? | -74.5
Cc1ccc(C2CC(c3cccc(Cl)c3)n3nc(N)nc3N2)cc1 (stereo not drawn) | ? | ? | 6.31µM | – | –
Cc1cccc(NC(=O)NC(C)C(c2cccs2)N2CCOCC2)c1 (stereo not drawn) | ? | – | – | – | -67
COc1ccccc1CNCC(=O)Nc1ccc(N(C)C)cc1 | – | – | – | – | –
O=C(C1CCCCC1)N1CCN(c2ccnc3cc(Cl)ccc23)CC1 | – | ? | – | 28µM | -83
COc1ccc(NC(=O)C[C@H]2C(=O)N(C3CCCCC3)C[C@@H]2C)cc1 | · | · | · | – | –
COc1ccc(C2CC(=O)N(Cc3cccc(C)c3)c3c2c(C)nn3-c2nc(C)cc(C)n2)c(OC)c1 (stereo not drawn) | – | · | · | – | –
CCCCn1c(SCC(=O)NCc2ccco2)nc2ccccc2c1=O | ? | ? | – | – | –
COc1cc(OC)c(NC(=O)c2cc(C(C)=O)n3ccccc23)cc1Cl | – | · | · | – | –
COC(=O)c1ccc(-n2ccnc2)cc1 | – | – | – | – | –
CN(C)C(=O)c1ccc(Nc2nc(-c3cccs3)nc3ccccc23)cc1 | – | 2.82µM | – | – | ?
Cc1cc(C)cc(OC(=O)c2snnc2C)c1 | – | · | · | – | –
CCC1(C2CCN(C(=O)c3cc(F)ccc3F)CC2)NC(=O)N(CCc2scnc2C)C1=O (stereo not drawn) | · | · | · | – | ·
COc1ccc(NS(=O)(=O)c2ccc(-c3coc(C)n3)cc2)cc1OC | – | ? | – | – | -92
Cc1cc(N/N=C\c2ccccc2)nc(-c2ccccc2O)n1 | – | ? | – | – | –
Cc1nc2ccccc2n(CC(=O)Nc2cc(Cl)cc(Cl)c2)c1=O | – | – | – | – | -61
CCCCc1ccc(NC(=O)CSCc2cc(=O)[nH][nH]2)cc1 | – | ? | 18µM | – | –
SMILES | AmpC detergent | HCV inh | AmpC no deterg | FMDV antiviral | HCMV inh
C(=N\Nc1ccc2nncn2n1)/c1ccccn1 | – | – | – | – | -87
O=C(CNC(=O)c1cccc(S(=O)(=O)N2CCc3ccccc32)c1)Nc1ccc(F)c(F)c1F | ? | ? | – | – | –
Fc1cccc(Cc2noc(CN3CCN(C4CCc5ccccc5C4)CC3)n2)c1 (stereo not drawn) | – | – | – | – | –
CCCCCn1c(=O)c2ccccc2n2c(CCl)nnc12 | – | – | – | 20µM | –
CCOc1ccc(NC(=O)CCNc2c(N3CCCC3)c(=O)c2=O)cc1 | – | – | – | – | -61
Cc1cc(=O)[nH]c(NN=Cc2c(Cl)cccc2Cl)n1 | · | – | · | – | ?
Cc1ccc(Cn2c(NCCc3ccccc3)nc3c2c(=O)n(C)c(=O)n3C)cc1 | – | 3.98µM | – | 15.8µM | -69.1
